A selection: hits, their analogues and other compounds. The true share with any hit is near 3.8%.
ADAM17 inh – ADAM17 inhibitors, primary screen, biochemical, QFRET; Disintegrin and metalloproteinase domain-containing protein 17 (Homo sapiens), P78536; recombinant ADAM17, EDANS/DABCYL FRET peptide cleavage; inhibition, % at 6.95 µM; 370,000 compounds, 0.83% hits; AID 720648, 2013;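 active means inhibition above the mean of compounds lying between control limits plus 3 SD, set per campaign, cut at about 8.5% in these data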;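 further: 0% = DMSO-only wells as the low control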
FGF22 binding – binders of human FGF22 protein, primary screen, FGF22 synaptogenesis inhibitor project, biophysical, thermal shift, single point. recombinant FGF22 thermal shift, SYPRO orange fluorescence; percent of sucrose octasulfate shift, DMSO zero. activity (Tm shift, normalised), % at 9.99 µM. 340,000 compounds, 1.5% hits. AID 651658, 2012;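 active means mean Tm shift, scaled 0 neutral to 100 positive control, at about 1.3% or above, every replicate too, limit read from the data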
Target sequence (Q9HCT0 whole entry, looked up): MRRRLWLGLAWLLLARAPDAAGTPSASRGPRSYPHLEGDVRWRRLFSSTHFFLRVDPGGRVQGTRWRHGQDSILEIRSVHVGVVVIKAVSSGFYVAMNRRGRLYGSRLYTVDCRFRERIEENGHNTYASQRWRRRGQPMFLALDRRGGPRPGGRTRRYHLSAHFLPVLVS
rRNA inh HTS – reduced GFP signal of wild-type E. coli, primary screen, bacterial rRNA inhibitor project, GFP/RFP fluorescence, OD600, single point; E. coli WT GFP vs humanized-ribosome RFP mutants, 24 h; active compounds read low; DMSO median 0, no signal -100; GFP signal change (wild-type ribosome), % (test concentration not listed); 350,000 compounds, 1.6% hits; AID 720706, 2013;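 active means significant combined selectivity score with lowered wild-type GFP, culture density cut under 30%, mutant RFP and density less affected; inactive means any of these conditions unmet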
KLK7 zymogen act – proKLK7 zymogen activators, primary screen, biochemical, fluorescence intensity; purified proKLK7, EDANS-DABCYL substrate fluorescence; 100% is mature enzyme control, 0% vehicle; Kallikrein-7 (Homo sapiens), P49862; 370,000 compounds, 0.9% hits; AID 652039, 2013; activation, % at 7 µM;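 active means activation above the mean of all tested compounds plus 3 SD, computed per campaign excluding outliers beyond control limits, cut at about 13% in these data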
Target sequence (P49862 whole entry, looked up): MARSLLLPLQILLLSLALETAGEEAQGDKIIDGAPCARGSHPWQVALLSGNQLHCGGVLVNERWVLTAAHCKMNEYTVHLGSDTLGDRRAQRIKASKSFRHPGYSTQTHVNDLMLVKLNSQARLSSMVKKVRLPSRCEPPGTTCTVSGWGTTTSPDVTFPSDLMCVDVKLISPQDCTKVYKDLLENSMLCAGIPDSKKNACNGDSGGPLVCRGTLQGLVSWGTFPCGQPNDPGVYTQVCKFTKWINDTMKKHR
ADAM10 inh – human ADAM10 inhibitors, primary screen, biochemical, QFRET, HTS; recombinant ADAM10, EDANS/DABCYL FRET peptide cleavage, 3 h; inhibition, % at 7 µM; Disintegrin and metalloproteinase domain-containing protein 10 (Homo sapiens), O14672; AID 720582, 2013; 370,000 compounds, 0.62% hits;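 active means inhibition above a per-campaign cutoff equal to the mean of compounds falling between control-based bounds plus 3 SD, cut at about 20% in these data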;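 further: 0% = DMSO wells while the 100% control is not disclosed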
Numbers without * were called inactive; x = not tested or not shown.

SMILES	ADAM17 inh	FGF22 binding	rRNA inh HTS	KLK7 zymogen act	ADAM10 inh
C#CCN(C[C@@H]1[C@@H](OC(=O)NC2CCCC2)[C@@H](OC(=O)NC2CCCC2)Cn2c(=O)ccc(=O)n21)S(=O)(=O)c1ccc(C)cc1	-1	0	x	0	3
CN(C)CCCN(C(=O)c1ccc(S(=O)(=O)N2CCc3ccccc32)cc1)c1nc2c(Cl)cccc2s1	0	0	-40*	0	-6
COc1ccccc1NC(=O)N1CC(=O)N2[C@H](C1)[C@H](c1ccc(C#CCC(C)C)cc1)[C@@H]2CO	x	x	-12	x	x
CCCNC(=S)N1CCN(c2nc(C)nc3sc4c(c23)CCCC4)CC1	1	43*	-30	0	5
O=C(O)CC(NC(=O)C12CC3CC(CC(C3)C1)C2)c1cccc([N+](=O)[O-])c1 (centres undefined)	0	43*	12	0	5
COc1cccc(S(=O)(=O)N2CCCCN3[C@H](CO)[C@@H](c4ccc(C#CCC(C)C)cc4)[C@H]3C2)c1	x	x	-16	x	x
CCCCNS(=O)(=O)c1ccc2nc(SCC(N)=O)[nH]c2c1	-7	0	11	0	1
C[C@@H]1CN([C@@H](C)CO)C(=O)c2cc(-c3ccc(C#N)cc3)cnc2O[C@H]1CN(C)C(=O)CC1CC1	x	0	0	x	x
FC(F)(F)c1ccc(NC(=S)NC2CCCCC2)cc1	3	0	-54*	0	14
C/C(=C\c1ccccc1)CN1CCN(Cc2ccc(C)o2)C(CCO)C1 (centres undefined)	-1	44*	11	0	2
O=C(COc1ccc(Cl)cc1)NCc1nnc(SCC(=O)N2CCCCCC2)o1	1	43*	3	0	0
CSC1=NC(=O)/C(=C/c2ccc(SC)cc2)S1	0	43*	-22	0	-9
CO[C@@H]1CN(C)C(=O)c2ccc(NC(=O)C3CCOCC3)cc2OC[C@@H](C)N(CC2CC2)C[C@@H]1C	x	0	3	x	x
O=C(C[C@H]1CC[C@H]2[C@@H](COC[C@H](O)CN2S(=O)(=O)c2ccccc2)O1)NCc1ccc2c(c1)OCO2	x	0	-1	x	x
CN(C)CCCC1Sc2ccccc2Sc2ccccc21 (centres undefined)	0	0	-46*	0	3
O=C(Nc1ccccc1C(=O)NC(Cc1ccc(O)cc1)C(=O)O)c1ccccc1 (centres undefined)	-6	44*	9	0	-6
COc1ccc(-c2cc(C(=O)NN=Cc3ccc(O)c(OC)c3)[nH]n2)cc1	-1	x	x	0	-10
CC(=O)N1[C@H](CNC(=O)CN2CCOCC2)[C@@H](c2ccccc2)[C@@H]1CO	x	x	3	x	x
COc1ccc(Cc2c(-c3ccc(OC)c(OC)c3)nc3ccc(C)cn23)c(C)c1	-33	0	-32*	-2	-137
CCCN1C(=O)S/C(=C\c2ccc(N3CCOCC3)o2)C1=O	0	43*	26	0	1
CS(=O)(=O)N1[C@@H]2Cn3c(ccc(C4=CCCCC4)c3=O)[C@H]1[C@@H](C(=O)N1CCCCC1)[C@@H]2CO	x	0	1	x	x
Cc1cc(NC(=O)c2ccc(N3C(=O)CCC3=O)cc2)no1	-4	x	x	-1	2
CC(=O)Nc1ccc2c(c1)C(=O)N(C)[C@@H]1CC[C@H](CC(=O)N3CCc4ccccc4C3)O[C@@H]1CO2	x	0	1	x	x
CCN(CC)CCNc1ncnc2c1sc1nc(N3CCCC3)c3c(c12)CC(C)(C)OC3	-5	42	-52	0	-28
O=[N+]([O-])c1cc(Br)cc(C=Nc2ccc3c(c2)OCO3)c1O	1	0	-30*	1	-6
SMILES	ADAM17 inh	FGF22 binding	rRNA inh HTS	KLK7 zymogen act	ADAM10 inh
CO[C@@H]1CN(C)C(=O)c2ccc(NC(C)=O)cc2OC[C@@H](C)N(Cc2cccnc2)C[C@@H]1C	x	x	-2	x	x
CCc1nc2c(C#N)c(-c3ccc(Cl)cc3)ccn2n1	-4	x	x	-2	-13
NS(=O)(=O)c1ccc(Nc2nc(-c3cccc([N+](=O)[O-])c3)cs2)cc1	3	0	-27*	1	9
O=C(CN1c2ccccc2S(=O)(=O)c2ccccc21)NCc1ccc(F)cc1	-2	0	-33*	0	3
C/C(=N\NC(=O)c1cc(C)nc2ccccc12)c1ccccn1	0	0	-24*	1	-12
O=C(CC(F)(F)F)N1C[C@@H]2[C@H](c3ccccc31)[C@@H](CO)N2C(=O)CN1CCOCC1	x	-1	5	x	x
CC(C)(CO)NS(=O)(=O)c1ccc2c(c1)C(=NO)c1cc(S(=O)(=O)NC(C)(C)CO)ccc1-2	-25	43*	-15	7	-74
Cn1c(CSCc2ccc(Cl)cc2)n[nH]c1=S	-2	0	-23*	-1	-11
COC(=O)C[C@H]1CC[C@@H](NC(=O)Nc2ccc(C(F)(F)F)cc2)[C@H](CO)O1	x	0	-13	x	x
CO[C@@H]1CN(C)C(=O)c2cc(NC(=O)C3CC3)ccc2OC[C@H](C)N(Cc2cccnc2)C[C@H]1C	x	0	-2	x	x
CC1=NN(c2ccccc2)C(=O)/C1=C\c1cn(-c2ccccc2)nc1C	-1	0	19	0	-5
COC(=O)CSc1nc2ccc(C)cc2[nH]1	-1	x	x	0	-5
COCCNC(=O)C[C@@H]1C[C@H]2c3cc(NC(=O)c4cccnc4)ccc3O[C@H]2[C@H](CO)O1	x	0	2	x	x
COc1ccc2c3c(n(C)c2c1)[C@H](CO)N(Cc1ccccc1)CC31CN(C)C1	x	0	5	x	x
COC(=O)C(=Cc1ccncc1)c1cccc2ccccc12	-1	0	-20	0	3
COc1cc2c(cc1OC)CN(C1CCCN(Cc3cc(Cl)ccc3O)C1)CC2 (centres undefined)	-35	0	-28*	12	-70
CSc1ncccc1C(=O)OCC(=O)Nc1cccc(S(=O)(=O)N2CCOCC2)c1	-1	43*	-11	1	6
COC(=O)[C@]1(C)N[C@H](CN(C)S(=O)(=O)c2ccc(OC(F)(F)F)cc2)[C@@H]2C(=O)N(Cc3ccccc3)C(=O)[C@@H]21	-2	0	-21*	1	-4
CN(C(=O)COC(=O)c1cnc(Cl)c(Cl)c1)C1CCCCC1	-4	0	-14*	0	-6
CC(C)CC#Cc1ccc([C@@H]2[C@@H](CO)N3C(=O)CN(S(C)(=O)=O)C[C@@H]23)cc1	x	x	10	x	x
COC(=O)/C(=C\c1cc(OC)c(OC)c(OC)c1)c1nc2ccccc2[nH]1	-13	43*	-7	0	-40
N#Cc1ccccc1NC(=O)C1SC(=Nc2ccccc2)C(C(=O)Nc2ccc(Cl)cc2)=C1N (centres undefined)	16*	0	-4	-1	37*

Screening data (PubChem BioAssay)
